ChEMBL document CHEMBL4888484, “Replenishing the malaria drug discovery pipeline: Screening and hit evaluation of the MMV Hit Generation Library 1 (HGL1) against asexual blood stage Plasmodium falciparum ,using a nano luciferase reporter read-out” (2022)
The whole screen tested about 4,800 compounds, of which about 410 (8.5%) showed an effect of 50% or more. The full list was thinned out, with strong results kept by preference.

Tested on: Plasmodium falciparum
Test: Confirmatory screen in NF54 pLDH assay, in single point, at 2uM, 72h
Type: functional, Erythrocyte
Conditions: timepoint 72 hour

Row | Compound | % Inhibition [%]
1 | CCN(CC)CC(O)COc1c(Br)cc(C(C)(C)c2cc(Br)c(OCC(O)CN(CC)CC)c(Br)c2)cc1Br (configuration not stated) | 99
2 | O=C(Cc1c[nH]c2ccccc12)NC1(C(=O)NC2CCCC2)CCCCC1 | 8
3 | Brc1cncnc1N1CCC[C@H](c2nnn[nH]2)C1 | -7
4 | CCc1cccc(NC(=O)Cn2ccc3ccc(-c4nnc(C)o4)cc32)c1 | 89
5 | Cc1ccc(S(=O)(=O)Nc2cccc(-c3csc(C)n3)c2)cc1 | 10
6 | O=C(NC1CCCCCC1)c1cn(CC2(O)CCN(Cc3ccccc3)CC2)nn1 | 15
7 | N#Cc1ccc(NC(=O)[C@](F)(OC(F)(F)C(F)(F)C(F)(F)F)C(F)(F)F)cc1 | -2
8 | CCc1[nH]nc(NC(=O)c2c(C)ccnc2O)c1C | -11
9 | NC(=O)COCC(=O)Nc1ccccc1 | -9
10 | O=C(NCCOc1cccc(F)c1)c1cccnc1NC1CCCC1 | 1
11 | CC1(C)C(=O)NCCN1C(=O)c1ccc2nccnc2c1 | 9
12 | Nc1ccnc(OCc2ccccc2)n1 | -16
13 | COc1ccc2oc(-c3ccc(CNC(=O)c4cccnc4)cc3)nc2c1 | 6
14 | O=C(CN1CCN(Cc2cccc(Cl)c2)C1=O)N1CCN(c2ccccc2)CC1 | 4
15 | Cn1c(C(C)(C)C)nc2cc(NC3CCC4(CC3)OCCO4)ccc21 | -16
16 | CC(C(=O)Nc1ncccn1)N1CCCC1Cn1cccn1 (configuration not stated) | -8
17 | COCc1nsc(N2CCC(c3c(F)cccc3F)CC2)n1 | 7
18 | CCc1ccc(C(=O)Nc2cnc(-n3ccnc3)nc2)cc1 | 29
19 | COc1ccccc1C1CC1c1nc(CC(=O)NC2CCCC2)no1 (configuration not stated) | -5
20 | CC(=O)Nc1ccc(-c2cn3c4ccccc4ccc3[n+]2C)cc1 | 67
21 | O=C(c1cccc2cc[nH]c12)N(CC1CC1)C1CC1 | 12
22 | O=C1c2ccccc2N[C@]2(C(=O)Nc3ccccc32)N1c1ccc2c(c1)OCO2 | -25
23 | O=C(NCCCN1CCOCC1)c1ccc(-c2cnc(NC3CCCCC3)nc2)cc1 | -15

Row | Compound | % Inhibition [%]
24 | Cc1cc(N2C[C@H]3CC[C@@H](C2)[C@H]3N(C)C)nc(Nc2cccc(O)c2)n1 | 86
25 | CCOc1ccc(Nc2c3ccccc3nc3ccccc23)cc1 | 96
26 | CC(C)(C)OC(=O)CN(c1cc(F)cc(F)c1)S(=O)(=O)c1ccc2nncn2c1 | -2
27 | COc1cc(=O)c(C(=O)NCCN2CCCCC2)nn1-c1ccc(F)cc1 | 0
28 | Cc1ccc(-c2ccnc3c(C(=O)N4CCOCC4)cnn23)cc1C | 2
29 | CCC(=O)Nc1ccc(Oc2c(C)c(C(=O)O)nn2-c2ccccc2CC)c(S(=O)(=O)NCC(C)C)c1 | 9
30 | CCN1C(=O)CCN(C(=O)c2ccnn2C)CC12CCOCC2 | 3
31 | COc1ccc(Nc2nc(C(C(F)(F)F)(C(F)(F)F)C(F)(F)F)nc(C(C(F)(F)F)(C(F)(F)F)C(F)(F)F)n2)cc1 | 11
32 | Fc1ccc(COc2cccc(CNCCN3CCOCC3)c2)cc1 | -3
33 | CCOc1cc(C(c2c(C)n(C)n(-c3ccccc3)c2=O)c2c(C)n(C)n(-c3ccccc3)c2=O)ccc1OCc1ccccc1 | 38
34 | Cc1ccc(S(=O)(=O)Nc2cc3nc4ccccc4nc3n2CCc2ccccc2)cc1 | 97
35 | Cc1cccc(NC(=O)c2cc(Cl)c[nH]2)n1 | 6
36 | COc1cccc(NC(=O)Cn2c(C)ccc(NS(=O)(=O)c3ccc(C)cc3)c2=O)c1 | 59
37 | CC(=O)NCCNC(=O)Nc1ccccc1N(C)C1CCCC1 | -5
38 | Cc1ccc(NC(=O)c2c(Cl)cccc2Cl)c2c1CC(C)(C)O2 | -21
39 | CCOc1ccc(-n2c(CN3CCN(C(=O)c4ccco4)CC3)nc3ccccc3c2=O)cc1 | 14
40 | C[C@H](C(=O)Nc1ccc(F)cc1Cn1ccsc1=O)C1CC1 | -14
41 | Cn1c(=O)c2c(ncn2CC(=O)N(Cc2ccccc2)C2CC2)n(C)c1=O | 2
42 | FC(F)(F)C1CCCC(NCc2c[nH]nc2-c2cccnc2)C1 (configuration not stated) | 3
43 | COc1ccc(C2CC(c3ccccc3)N(C(C)=O)c3ncnn32)cc1 (configuration not stated) | -7
44 | COc1ccc(NC(=O)CCC(=O)NCc2ccco2)cc1 | 15
45 | COCCCn1c(NS(=O)(=O)c2ccc3ccccc3c2)c(S(=O)(=O)c2ccc(C)cc2)c2nc3ccccc3nc21 | 16
46 | COc1cccc2c(=O)c3c([nH]c12)CCN(CC(=O)NCc1ccccc1Cl)C3 | 37

Row | Compound | % Inhibition [%]
47 | CCn1cc([C@H](CC(=O)N2CCN(Cc3ccc4c(c3)OCO4)CC2)c2cccc(OC)c2)c2ccccc21 | 2
48 | COc1ccc(NC(=O)N2CC[C@H](CC(=O)NCc3ccccc3)C2)cc1OC | -11
49 | CO/C(=N/C(=O)c1cccc(OC)c1)N[C@H]1CCCc2ccccc21 | -9
50 | CC[N+](CC)(CC(=O)OC1CC2CCC1(C)C2(C)C)CC(=O)OC1CC2CCC1(C)C2(C)C (configuration not stated) | 92
51 | O=C(OCc1cncs1)c1ccccc1 | 10
52 | COc1ccc(CC(=O)NCCOCCO)cc1 | 8
53 | CCC(C#N)(CC)c1nc(-c2cc(N)nc3ccccc23)no1 | 8
54 | CCc1ccc(NC(=O)c2sc3nc(C)c(C(=O)Nc4ccc(C)cc4C)c(-c4ccccc4Cl)c3c2N)cc1 | 5
55 | Cc1nc2cccnc2n1-c1cc(C(=O)NCC[C@H](C)N2CCCC2)ccc1Cl | 8
56 | CC(C1Cc2ccccc2O1)N(C)C(=O)c1n[nH]c2c1CCC2 (configuration not stated) | -6
57 | Cc1cc(C)n(-c2nc(Nc3ccc(Cl)cc3)nc(Nc3ccc(Cl)cc3)n2)n1 | 87
58 | CCO[C@@]1(c2ccccc2)NC(=O)c2cc3c(cc21)OCCO3 | -18
59 | CCn1c(-c2cc(NC(=O)c3ccc4c(c3)OCO4)[nH]n2)cc2ccc(OC)cc21 | 4
60 | O=c1[nH]c2cc(Cl)c(S(=O)(=O)Cl)cc2[nH]1 | 6
61 | COc1cccc(CNC(=O)Cn2c(=O)n(C)c(=O)c3c2c(-c2ccccc2)cn3C)c1OC | -10
62 | Cc1ccc(C2C(C(=O)N3CCC(C)CC3)CCC(=O)N2C)cc1 (configuration not stated) | -1
63 | COc1ccc2ncc(=O)n(CCOc3ccccc3)c2c1 | 9
64 | Cc1n[nH]c(C)c1NC(=O)CN1CC(C)OC(C)C1 (configuration not stated) | -7
65 | CC[C@@H](CO)NC(=O)Nc1ccc(F)cc1 | 8
66 | COc1ccc2cc3n(c2c1)C[C@@](C)(C(=O)NC1CCCC1)N(Cc1ccc(F)cc1)C3=O | 13
67 | O=C(Nc1ccccc1-c1nnc[nH]1)c1ccc(F)c(Cl)c1 | 2
